# Laboratory results reported in PubChem BioAssay (NCATS).
# Values joined by “and” are separate entries in the source; they are usually repeats but may differ in a detail not shown here. Identical values can stand only once. Results filed as inconclusive are left out. Where a call stands in place of a potency, no number is given. Active and inactive are the calls of the source. The call rests on the fitted dose curve.
# Legend:
# [1] = Cytotoxicity counterscreen for inhibitors of SARS-CoV-2 cell entry (AID 1645845); further: nearly all actives have a fitted effect of over 50% in size
# Method in brief: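 Expi293F/hACE2 cells seeded overnight; cpd pin-transferred in DMSO, 1 h preincubation, + media, 48 h 37 C 5% CO2; ATPLite 1step luminescence; normalized to cells and no cells.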
# [2] = Primary qHTS to identify inhibitors of SARS-CoV-2 cell entry (AID 1645846); settings: activity change, negative = inhibition: at 57.1 µM (top of the series) unless noted; further: nearly all actives have a fitted effect of over 45% in size
# Method in brief: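 Inhibition of spike-mediated entry was scored in human ACE2-transfected Expi293F cells. Particles were MLV-pseudotyped with Wuhan-Hu-1 S carrying a 19-aa C-terminal deletion; signal was luciferase after two days, scaled between spike PP and fusion-protein-free PP.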
Structure (SMILES),outcome [1],"activity change, negative = inhibition [2]",Potency [1],Potency [2]
NC[C@H]1O[C@H](O[C@H]2[C@H](O)[C@@H](O[C@H]3O[C@H](CO)[C@@H](O)[C@H](N)[C@H]3O)[C@H](N)C[C@@H]2N)[C@H](O)[C@@H](O)[C@@H]1O,inactive [at 5.25 µM],-26.4% [at 5.25 µM],,
COc1ccc2cc1Oc1cc3c(cc1OC)CC[N+](C)(C)[C@H]3Cc1ccc(cc1)Oc1c(OC)c(OC)cc3c1[C@@H](C2)[N+](C)(C)CC3,,,inactive,inactive
Cc1c(N(C)CS(=O)(=O)O)c(=O)n(-c2ccccc2)n1C,,1.77%,inactive,
CCCc1c2oc(C(=O)O)cc(=O)c2cc2c(=O)cc(C(=O)O)n(CC)c12,,-16.5%,inactive,
CC(C)(C)NCC(O)COc1cccc2c1C[C@H](O)[C@H](O)C2 (stereo partly drawn),,4.34%,inactive,
Cc1ccnc(NS(=O)(=O)c2ccc(N)cc2)n1,,,inactive,inactive
CC1CC(OC(=O)c2ccccc2O)CC(C)(C)C1 (stereo not drawn),,,inactive,inactive
CC(C)COC(=O)c1ccc(N)cc1,,,inactive,inactive
Clc1cccc(C(c2ccc3nc[nH]c3c2)n2ccnc2)c1 (stereo not drawn),,,inactive,inactive
O=c1[nH]c(=O)n([C@H]2CCCO2)cc1F,,,inactive,inactive
Cc1ccccc1C(=O)N1CC/C(=N\OS(=O)(=O)O)c2ccc(Cl)cc21,,,inactive,inactive
COc1ccc(NS(=O)(=O)c2ccc(N)cc2)nn1,,,inactive,inactive
O=C1c2c(O)cccc2Cc2cccc(O)c21,,,inactive,inactive
C[C@H](NC(CCc1ccccc1)C(=O)O)C(=O)N1CCC[C@H]1C(=O)O (stereo partly drawn),,,inactive,inactive
C=CCN1CCc2nc(N)sc2CC1,,,inactive,inactive
O=C(O)c1ccccc1Nc1cccc(C(F)(F)F)c1,,,inactive,inactive
Cc1ccc(C(=O)C(=O)O)cc1C,,-19.4%,inactive,
Cc1cc(C)nc(NS(=O)(=O)c2ccc(N)cc2)n1,,,inactive,inactive
COC(=O)/C=C\C(=O)OC,,-18.2%,inactive,
CN(CC1(C)CCCO1)S(=O)(=O)c1ccc(Cl)c(S(N)(=O)=O)c1 (stereo not drawn),,-32.6%,inactive,
CN[C@@H]1CCc2[nH]c3ccc(C(N)=O)cc3c2C1,,-34.4%,inactive,
CC(=O)Oc1cccc(O)c1,,-13.8%,inactive,

Structure (SMILES),outcome [1],"activity change, negative = inhibition [2]",Potency [1],Potency [2]
CN(C)C(=O)COC(=O)Cc1ccc(OC(=O)c2ccc(N=C(N)N)cc2)cc1,,-4.53% and -0.733%,inactive,
NC[C@H]1O[C@H](O[C@H]2[C@H](O[C@@H]3O[C@H](CO)[C@@H](O)[C@H]3O)C(O)[C@H](N)C[C@@H]2N)[C@H](N)[C@@H](O)[C@@H]1O (stereo partly drawn),inactive [at 11.3 µM],-2.22% [at 11.3 µM],,
CC(=O)O[C@]1(C(C)=O)CC[C@H]2[C@@H]3C[C@H](C)C4=CC(=O)CC[C@]4(C)[C@H]3CC[C@@]21C,,-11.3%,inactive,
CCN1CCC[C@H]1CNC(=O)c1cc(S(N)(=O)=O)ccc1OC,,,inactive,inactive
CO/N=C(\C(=O)N[C@@H]1C(=O)N2C(C(=O)O)=C(C[N+]3(C)CCCC3)CS[C@H]12)c1csc(N)n1,,-9.52%,inactive,
CCC[C@@H]1C[C@@H](C(=O)N[C@@H]([C@H]2O[C@H](SC)[C@H](O)[C@@H](O)[C@H]2O)[C@H](C)Cl)N(C)C1,,-7.46%,inactive,
CCN1CC(CCN2CCOCC2)C(c2ccccc2)(c2ccccc2)C1=O (stereo not drawn),,-22.6%,inactive,
CCCCC[C@H](O)/C=C/[C@@H]1[C@H]2C/C(=C/CCCC(=O)O)O[C@H]2C[C@H]1O,,-21%,inactive,
O=C(c1ccccc1)C(O)c1ccccc1 (stereo not drawn),,,inactive,inactive
O=C(O)[C@@H](O)[C@H](O)[C@H](O)[C@@H](O)C(=O)O,,-0.518%,inactive,
COc1ccc(C(=O)c2ccccc2O)c(O)c1,,,inactive,inactive
COc1ccc(C2CNC(=O)C2)cc1OC1CCCC1 (stereo not drawn),,4.15% and -11.8%,inactive,
COc1cc(C)c(/C=C/C(C)=C/C=C/C(C)=C/C(=O)O)c(C)c1C,,-1.85%,inactive,
Cc1c(I)c(=O)n(-c2ccccc2)n1C,,,inactive,inactive
CC(CCc1ccccc1)NCC(O)c1ccc(O)c(C(N)=O)c1 (stereo not drawn),,-28.2%,inactive,
COc1cc(/C=C/C(=O)O[C@H]2CC[C@]34C[C@]35CC[C@]3(C)[C@@H]([C@H](C)CCC=C(C)C)CC[C@@]3(C)[C@@H]5CC[C@H]4C2(C)C)ccc1O,,,inactive,inactive
CN1[C@@H]2CC(OC(=O)[C@H](CO)c3ccccc3)C[C@H]1[C@@H]1O[C@@H]12 (stereo partly drawn),,,inactive,inactive
COC(=O)c1cc(Cl)ccc1NS(=O)(=O)C(F)(F)F,,,inactive,inactive
C[C@@H](O)[C@H]1C(=O)N2C(C(=O)O)=C(SCCN=CN)C[C@H]12,,,inactive,inactive
O=C(OCc1ccccc1)c1ccccc1,,,inactive,inactive
CC(CCc1ccc(O)cc1)NCCc1ccc(O)c(O)c1 (stereo not drawn),,-37.3%,inactive,
CCN1C(=O)NC(c2ccccc2)C1=O (stereo not drawn),,-1.94%,inactive,
